The source made the active and inactive calls. The calls were made as follows: active = hit-call score of the fitted dose curve at least 0.9, where 1 is the maximum; inactive = score below 0.9.
How the values were obtained:
Details in all cases: mRNA level, 48 h; actives raise or lower the signal
[1] = read-out: CYP3A5 (gene 1577); assay: LTEA_HepaRG_CYP3A5: Life Technologies and Expression Analysis (LTEA) Assay for CYP3A5 using HepaRG (AID 2283493)
Outline: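 mRNA levels were quantified by qRT-PCR on Fluidigm arrays and normalized to three housekeeping genes. Differentiated HepaRG cells received 48 h exposure (top 100 uM, half-log steps, 0.5% DMSO vehicle, duplicate); bidirectional fitting versus DMSO.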

[2] = read-out: Fatty Acid-Binding Protein 1 (FABP1), FABP1 (gene 2168); assay: LTEA_HepaRG_FABP1: Life Technologies and Expression Analysis (LTEA) Assay for Fatty Acid-Binding Protein 1 (FABP1) using HepaRG (AID 2283494)
Outline: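 qRT-PCR readout of FABP1 transcript (normalized to three housekeeping genes) after 48 h chemical exposure of HepaRG cells; eight concentrations, half-log steps, max 100 uM, 0.5% DMSO vehicle; gain or loss fitted relative to DMSO baseline.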

[3] = read-out: Cytochrome P450 4A22 (Homo sapiens) (UniProt Q5TCH4); assay: LTEA_HepaRG_CYP4A22: Life Technologies and Expression Analysis (LTEA) Assay for Cytochrome P450 4A22 (CYP4A22) using HepaRG (AID 2283495)
Outline: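 Concentration-response (8 points, max 100 uM, 0.5% DMSO) in human HepaRG liver cells after 48 h exposure. CYP4A22 mRNA by TaqMan qRT-PCR with housekeeping-gene normalization.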

[4] = read-out: Cytochrome P450 7A1 (Homo sapiens) (UniProt P22680); assay: LTEA_HepaRG_CYP7A1: Life Technologies and Expression Analysis (LTEA) Assay for Cytochrome P450 7A1 (CYP7A1) using HepaRG (AID 2283496)
Outline: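 HepaRG, 48 h exposure, 8-pt half-log series from 100 uM, 0.5% DMSO vehicle, duplicates. Readout: TaqMan qRT-PCR mRNA vs three housekeeping genes; bidirectional curve fit against DMSO baseline.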

[5] = read-out: Glutathione S-Transferase (GSTA2), GSTA2 (gene 2939); assay: LTEA_HepaRG_GSTA2: Life Technologies and Expression Analysis (LTEA) Assay for Glutathione S-Transferase (GSTA2) using HepaRG (AID 2283497)
Outline: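 qRT-PCR readout of GSTA2 transcript, normalized to three housekeeping genes, fitted bidirectionally against 0.5% DMSO baseline. Differentiated HepaRG cells received compound for 48 h at 8 concentrations (top 100 uM, half-log steps).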

[6] = read-out: Glutamate-cysteine ligase catalytic (GCLC), GCLC (gene 2729); assay: LTEA_HepaRG_GCLC: Life Technologies and Expression Analysis (LTEA) Assay for Glutamate-cysteine ligase catalytic (GCLC) using HepaRG (AID 2283498)
Outline: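 HepaRG, 48 h exposure, 8-pt half-log series from 100 uM, 0.5% DMSO vehicle; TaqMan qRT-PCR for GCLC mRNA, housekeeping-normalized; bidirectional curve fit vs DMSO baseline.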

[7] = read-out: growth arrest and DNA damage 45 (GADD45G), GADD45G (gene 10912); assay: LTEA_HepaRG_GADD45G: Life Technologies and Expression Analysis (LTEA) Assay for growth arrest and DNA damage 45 (GADD45G) using HepaRG (AID 2283499)
Outline: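 Concentration-response in HepaRG: 48 h dosing, 0.5% DMSO, highest level 100 uM. GADD45G expression by qRT-PCR, normalised to endogenous controls; bidirectional fit to DMSO.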

[8] = read-out: Glutamate-cysteine ligase regulatory (GCLM), GCLM (gene 2730); assay: LTEA_HepaRG_GCLM: Life Technologies and Expression Analysis (LTEA) Assay for Glutamate-cysteine ligase regulatory (GCLM) using HepaRG (AID 2283500)
Outline: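 GCLM expression quantified by qRT-PCR, normalized to three housekeeping genes, after 48 h chemical treatment of HepaRG cells in duplicate at 8 concentrations (top 100 uM, half-log steps, 0.5% DMSO). Changes fitted both directions against vehicle.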

[9] = read-out: Glutathione S-transferase M3 (GSTM3), GSTM3 (gene 2947); assay: LTEA_HepaRG_GSTM3: Life Technologies and Expression Analysis (LTEA) Assay for Glutathione S-transferase M3 (GSTM3) using HepaRG (AID 2283501)
Outline: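 Expression of GSTM3 is determined by qRT-PCR in human liver HepaRG cells treated 48 h with an 8-point half-log range from 100 uM in 0.5% DMSO.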

[10] = read-out: Heat shock 70 kDa protein 1 (HSPA1A), gene 3303; assay: LTEA_HepaRG_HSPA1A: Life Technologies and Expression Analysis (LTEA) Assay for Heat shock 70 kDa protein 1 (HSPA1A) using HepaRG (AID 2283502)
Outline: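 HSPA1A expression measured by qRT-PCR with ACTB/GAPDH/POLR2A normalization; curves fitted in both directions relative to DMSO vehicle. Exposure: 48 h in HepaRG cells, duplicate 8-point half-log series from 100 uM, 0.5% DMSO, serum-free induction medium.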

[11] = read-out: Hypoxia-inducible factor 1-alpha (Homo sapiens) (UniProt Q16665); assay: LTEA_HepaRG_HIF1A: Life Technologies and Expression Analysis (LTEA) Assay for Hypoxia-inducible factor 1 (HIF1A) Trancription factor using HepaRG (AID 2283503)
Outline: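 HIF1A transcript level read by qRT-PCR (ACTB, GAPDH, POLR2A normalization) after 48 h chemical exposure of HepaRG cultures. Eight half-log concentrations, top 100 uM, 0.5% DMSO vehicle, duplicates; bidirectional curve fit against DMSO baseline.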

[12] = read-out: 3-Hydroxy-3-Methylglutaryl-CoA Synthase 2 (HMGCS2), HMGCS2 (gene 3158); assay: LTEA_HepaRG_HMGCS2: Life Technologies and Expression Analysis (LTEA) Assay for 3-Hydroxy-3-Methylglutaryl-CoA Synthase 2 (HMGCS2) using HepaRG (AID 2283504)
Outline: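 This steatosis marker was read as HMGCS2 mRNA change in HepaRG cells treated 48 h with up to 100 uM chemical. Normalisation used housekeeping genes; activity in either direction was fitted relative to 0.5% DMSO vehicle.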

[13] = read-out: HGF (gene 3082); assay: LTEA_HepaRG_HGF: Life Technologies and Expression Analysis (LTEA) Assay for Hepatocyte Growth Facto (HGF) using HepaRG (AID 2283505)
Outline: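 Using HepaRG monolayers kept in 0.5% DMSO, chemicals were tested in duplicate over eight half-log concentrations from 100 uM for 48 h. Endpoint: HGF mRNA change relative to DMSO, normalized to ACTB/GAPDH/POLR2A.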

[14] = read-out: Insulin Like Growth Factor 1 (IGF1), IGF1 (gene 3479); assay: LTEA_HepaRG_IGF1: Life Technologies and Expression Analysis (LTEA) Assay for Insulin Like Growth Factor 1 (IGF1) using HepaRG (AID 2283506)
Outline: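 Expression measured by TaqMan qRT-PCR on a Fluidigm array, with three housekeeping genes for normalisation, after 48 h treatment of HepaRG cells. Top concentration 100 uM with half-log steps, 0.5% DMSO vehicle, bidirectional fit.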

[15] = read-out: Insulin-like growth factor-binding protein 1 (IGFBP1), IGFBP1 (gene 3484); assay: LTEA_HepaRG_IGFBP1: Life Technologies and Expression Analysis (LTEA) Assay for Insulin-like growth factor-binding protein 1 (IGFBP1) using HepaRG (AID 2283508)
Outline: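 HepaRG, 48 h, 8 conc. (max 100 uM, half-log), duplicates, 0.5% DMSO. Readout: TaqMan qRT-PCR, ACTB/GAPDH/POLR2A normalisation. Fit: bidirectional vs DMSO.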

[16] = read-out: Interleukin 6 (IL6), IL6 (gene 3569); assay: LTEA_HepaRG_IL6: Life Technologies and Expression Analysis (LTEA) Assay for Interleukin 6 (IL6) using HepaRG (AID 2283509)
Outline: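 qRT-PCR read-out of IL6 transcript, normalized to three housekeeping genes, after 48 h chemical exposure of HepaRG cells; 8-point half-log series, top 100 uM, 0.5% DMSO vehicle. Bidirectional curve fitting against DMSO baseline.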

[17] = read-out: Interleukin 6 Receptor (IL6R), IL6R (gene 3570); assay: LTEA_HepaRG_IL6R: Life Technologies and Expression Analysis (LTEA) Assay for Interleukin 6 Receptor (IL6R) using HepaRG (AID 2283510);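 as to AC50: differentiated human HepaRG liver cells in serum-free induction medium; TaqMan qRT-PCR signal normalized to ACTB GAPDH and POLR2A housekeeping genes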
Outline: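 IL6R transcript level by qRT-PCR after 48 h chemical exposure (8-point, half-log, max 100 uM, 0.5% DMSO vehicle) of HepaRG cells in serum-free induction medium. Normalized to three housekeeping genes; curves fitted in both directions relative to DMSO.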

[18] = read-out: Potassium channel subfamily K member 1 (KCNK1), KCNK1 (gene 3775); assay: LTEA_HepaRG_KCNK1: Life Technologies and Expression Analysis (LTEA) Assay for Potassium channel subfamily K member 1 (KCNK1) using HepaRG (AID 2283511)
Outline: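 HepaRG, 48 h exposure, 8-pt half-log series top 100 uM, 0.5% DMSO vehicle, duplicates. Readout: KCNK1 transcript by qRT-PCR (Fluidigm array), housekeeping-normalized; bidirectional curve fit relative to DMSO baseline.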

[19] = read-out: Keratin 19 (KRT19), KRT19 (gene 3880); assay: LTEA_HepaRG_KRT19: Life Technologies and Expression Analysis (LTEA) Assay for Keratin 19 (KRT19) using HepaRG (AID 2283512)
Outline: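 Readout is qRT-PCR of KRT19 mRNA, normalized to ACTB, GAPDH and POLR2A, from HepaRG cells treated 48 h with eight-point half-log dilutions topping at 100 uM. Activity in either direction is scored relative to 0.5% DMSO vehicle.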

[20] = read-out: Intercellular Adhesion Molecule 1 (ICAM1), ICAM1 (gene 3383); assay: LTEA_HepaRG_ICAM1: Life Technologies and Expression Analysis (LTEA) Assay for Intercellular Adhesion Molecule 1 (ICAM1) using HepaRG (AID 2283507)
Outline: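 Using the human liver line HepaRG, compounds are tested in duplicate over 48 h at concentrations up to 100 uM. Expression is determined by TaqMan qRT-PCR, normalized to endogenous controls, and analysed relative to 0.5% DMSO vehicle.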

Measured: AC50

Sequence of Hypoxia-inducible factor 1-alpha (Homo sapiens) (Q16665 whole entry, looked up): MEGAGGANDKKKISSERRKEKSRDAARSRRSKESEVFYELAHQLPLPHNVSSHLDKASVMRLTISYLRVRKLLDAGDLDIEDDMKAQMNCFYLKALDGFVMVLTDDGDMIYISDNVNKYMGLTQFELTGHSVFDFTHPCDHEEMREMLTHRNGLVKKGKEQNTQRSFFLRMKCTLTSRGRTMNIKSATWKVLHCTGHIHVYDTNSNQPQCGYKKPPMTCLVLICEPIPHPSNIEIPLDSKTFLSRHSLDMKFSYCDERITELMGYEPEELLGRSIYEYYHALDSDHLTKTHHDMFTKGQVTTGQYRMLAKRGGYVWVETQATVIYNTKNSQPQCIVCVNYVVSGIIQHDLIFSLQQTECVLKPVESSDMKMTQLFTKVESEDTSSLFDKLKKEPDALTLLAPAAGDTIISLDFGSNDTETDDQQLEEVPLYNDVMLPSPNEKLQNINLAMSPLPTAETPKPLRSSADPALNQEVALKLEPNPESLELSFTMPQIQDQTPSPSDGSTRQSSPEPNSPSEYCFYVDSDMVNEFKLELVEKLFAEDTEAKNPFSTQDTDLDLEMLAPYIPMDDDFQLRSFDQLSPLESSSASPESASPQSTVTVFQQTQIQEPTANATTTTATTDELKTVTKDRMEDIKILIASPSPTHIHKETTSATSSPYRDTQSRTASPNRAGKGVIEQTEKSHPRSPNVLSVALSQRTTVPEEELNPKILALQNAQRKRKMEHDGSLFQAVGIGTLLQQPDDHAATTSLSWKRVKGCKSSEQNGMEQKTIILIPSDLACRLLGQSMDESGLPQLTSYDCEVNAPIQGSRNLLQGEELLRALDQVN

O=C(O)c1[nH]n(-c2ccc(S(=O)(=O)O)cc2)c(=O)c1N=Nc1ccc(S(=O)(=O)O)cc1
not listed: [20]
inactive: all other assays above

CCCCC(CC)COC(=O)CCCCCCCC(=O)OCC(CC)CCCC (centres undefined)
inactive: all assays above

CCc1nc(N)nc(N)c1-c1ccc(Cl)cc1
inactive: [1] | [2] | [6] | [8] | [9] | [10] | [20] | [16] | [18]
active: [3] 60.7 µM | [4] 2.6 µM | [5] 41.8 µM | [7] 78.1 µM | [12] 68.8 µM | [13] 50 µM | [14] 11.8 µM | [15] 57.7 µM | [17] 26.7 µM | [19] 75.5 µM

CCN(CC)CCOc1ccc(C(=C(Cl)c2ccccc2)c2ccccc2)cc1
active: [3] 13.3 µM | [4] 13.3 µM | [5] 78.6 µM | [8] 78 µM | [12] 29.2 µM | [14] 13.3 µM | [20] 77.1 µM | [15] 61.2 µM | [16] 81.8 µM
inactive: all other assays above

CN(C)C(=O)NC1(c2ccccc2)CCN(CCC[C@]2(c3ccc(Cl)c(Cl)c3)CCCN(C(=O)c3ccccc3)C2)CC1
inactive: [1] | [9] | [11] | [12]
active: [2] 20.5 µM | [3] 23.7 µM | [4] 22.2 µM | [5] 20.3 µM | [6] 21.9 µM | [7] 20.4 µM | [8] 12.5 µM | [10] 20.5 µM | [13] 22.5 µM | [14] 16.4 µM | [20] 20.1 µM | [15] 18.2 µM | [16] 22.7 µM | [17] 17.2 µM | [18] 16.1 µM | [19] 20.7 µM

O=C(O)CC(O)(CC(=O)O)C(=O)O
not listed: [4]
inactive: all other assays above

CC(C)(C)c1ccccc1
not listed: [8] | [20]
inactive: all other assays above

CCCCCCCCCCCCCCCCO
active: [4] 50 µM | [17] 50 µM
inactive: all other assays above

O=NO
inactive: all assays above

CO[C@@H]1COCC[C@@H]1N[C@@H]1CC[C@@](C(=O)N2CCc3ncc(C(F)(F)F)cc3C2)(C(C)C)C1
not listed: [4]
inactive: all other assays above

O=C(Oc1ccccc1)c1cccc(C(=O)Oc2ccccc2)c1
not listed: [8]
inactive: all other assays above

Nc1nc(Cl)nc2c1ncn2[C@H]1C[C@H](O)[C@@H](CO)O1
inactive: [8] | [9] | [10] | [19]
active: [1] 0.481 µM | [2] 1.33 µM | [3] 5.92 µM | [4] 1.2 µM | [5] 1.76 µM | [6] 1.24 µM | [7] 5.75 µM | [12] 1.49 µM | [14] 2.39 µM | [15] 4.82 µM | [16] 16.1 µM | [17] 0.603 µM | [18] 1.36 µM

O=C1c2c(O)cccc2Cc2cccc(O)c21
not listed: [20]
inactive: all other assays above

Source: PubChem BioAssay (EPA / NIEHS)
